Experimental data taken from the supplement of paper PMC8699584.
Where “and” joins values, the source holds several entries; their conditions need not be identical. Equal values may be shown once. Where a name gives a salt, the structure may show the parent alone. ± gives the standard deviation of the averaged measurements.

Assays:
Molm13 = test: cell viability relative to DMSO control (bortezomib = 0%); higher = less growth inhibition; conditions: 10 nM; 72 h
Outline: (§1)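 FLT3-ITD+ acute myeloid leukemia cells were dispensed onto a library of 679 approved and investigational compounds in 384-well plates, at 1000 cells per well in 50 µL and a single 10 nM dose, for 72 h. The screen was run in duplicate. Cell viability was read by CellTiter-Glo luminescence on an EnVision reader. Values were converted to percentages by per-plate linear regression between DMSO-treated cells (100%) and positive-control-treated cells (0%).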

Mv4-11 = test: as above; conditions: 10 nM; 72 h
Outline: as §1

Row | Structure (SMILES) | cell viability (Molm13) | cell viability (Mv4-11)
1 | COc1cccc(-c2cc(=O)c3ccccc3o2)c1N | 105 ± 10% | 103 ± 8.4%
2 | CNc1nc(-c2ccc3c(N)n[nH]c3c2)cc(N2C[C@@H](C(=O)NC3CCCCC3)CC[C@H]2C)n1 | 112 ± 2.6% | 99.15 ± 0.68%
3 | Nc1ccc(C(=O)Nc2cccc(-c3nc(N4CCOCC4)c4oc5ncccc5c4n3)c2)cn1 | 104% and 101% | 106% and 108%
4 | Cc1[nH]c(/C=C2\C(=O)Nc3ccc(S(=O)(=O)N(C)c4cccc(Cl)c4)cc32)c(C)c1C(=O)N1CCN(C)CC1 | 104 ± 22% | 107 ± 13%
5 | CC1(C)CC[C@]2(C(=O)O)CC[C@]3(C)C(=CC[C@@H]4[C@@]5(C)CC[C@H](O[C@@H]6O[C@H](C(=O)O)[C@@H](O)[C@H](O[C@@H]7OC[C@@H](O)[C@H](O)[C@H]7O)[C@H]6O)C(C)(C)[C@@H]5CC[C@]43C)[C@@H]2C1 [Momordin Ic] | 87.4 ± 13% | 106 ± 5%
6 | CNS(=O)(=O)C[C@H]1CC[C@H](N(C)c2[nH]cnc3nccc2-3)CC1 [Oclacitinib] | 96.5 ± 22% | 107 ± 18%
7 | COc1ccc(CCNCc2ccc(OCc3ccc(Cl)nc3)c(OC)c2)cc1OC [SBE 13 hydrochloride] | 99.3 ± 18% | 107 ± 3%
8 | COc1cc2c(cc1OC)-c1[nH]nc(Nc3cccc(F)c3)c1C2 | 120 ± 23% | 116 ± 26%
9 | CC[C@@](C)(Nc1ccnc(-c2c[nH]c3ncccc23)n1)C(=O)NCC(F)(F)F [Decernotinib(VX-509)] | 98.6 ± 1.4% | 89.3 ± 6.1%
10 | CN(C)C/C=C/C(=O)Nc1cc2c(Nc3ccc(F)c(Cl)c3)ncnc2cc1O[C@H]1CCOC1 [Afatinib (BIBW2992)] | 87.5 ± 7.3% | 97.7 ± 6.9%
11 | C[S+]([O-])c1ccc(-c2nc(-c3ccc(F)cc3)c(-c3ccncc3)[nH]2)cc1 (centres undefined) | 104% and 108% and 110% | 110% and 114% and 112%
12 | COc1cc2nccc(Oc3ccc(NC(=O)Nc4cc(C)on4)c(Cl)c3)c2cc1OC [Tivozanib (AV-951)] | 96.3 ± 6.1% | 96.1 ± 11%
13 | COc1cc2ncnc(Nc3ccc(O)cc3)c2cc1OC [Janex 1] | 101 ± 12% | 111 ± 5.3%
14 | CNC(=O)c1ccc(-c2cnc3ncc(Cc4ccc5ncccc5c4)n3n2)cc1F | 109 ± 3.6% | 108 ± 6.8%
15 | CCc1cncnc1N1CCN(Cc2nc3ccc(C(F)(F)F)cc3[nH]2)CC1 | 106 ± 32% | 116 ± 7.7%
16 | N#CC(=Cc1cc(Cl)cc(Cl)c1)c1cccnc1 | 116 ± 8.1% | 108 ± 7.3%

Row | Structure (SMILES) | cell viability (Molm13) | cell viability (Mv4-11)
17 | NC(=O)Nc1cc(-c2ccc(CN3CCOCC3)cc2)sc1C(N)=O | 108 ± 30% | 113 ± 6.3%
18 | CCCCCCCCCCCC(=O)NC[C@]1(C)CCC[C@]2(C)c3ccc(C(C)C)cc3CCC12 (some centres undefined) [Lauric Acid Leelamide] | 93 ± 7.2% | 104 ± 12%
19 | CNC(=O)c1cc(Oc2ccc(NC(=O)Nc3ccc(Cl)c(C(F)(F)F)c3)cc2)ccn1 | 45 ± 3.3% | 45.2 ± 5.3%
20 | CS(=O)(=O)N1CCc2c(-c3cnc(N)nc3)nc(N3CCOCC3)nc21 | 119.7 ± 0.72% | 126 ± 9.7%
21 | COc1cc2ncnc(Nc3cccc(Cl)c3F)c2cc1OC(=O)N1CCN(C)C[C@H]1C | 110 ± 8.6% | 99.9 ± 8.6%
22 | Nc1nccc(-c2c(-c3ccc(F)cc3)ncn2C2CCCCC2)n1 | 96.6 ± 18% | 114.4 ± 0.84%
23 | COc1ccc2cc1Oc1ccc(cc1)C[C@H]1c3cc(c(OC)cc3CCN1C)Oc1c(O)c(OC)cc3c1[C@H](C2)N(C)CC3 [Fangchinoline] | 90.9 ± 1.6% | 122 ± 9.6%
24 | c1cc(-c2cnn3cc(-c4ccc(OCCN5CCCCC5)cc4)cnc23)ccn1 | 95.5 ± 6% | 117 ± 10%
25 | O=Nc1c(-c2c(O)[nH]c3ccccc23)[nH]c2ccccc12 [Indirubin-3'-monoxime] | 88 ± 13% | 80.7 ± 4.5%
26 | O=C1NC(=O)/C(=C/c2ccc3nccnc3c2)S1 | 102 ± 17% | 113 ± 4.8%
27 | O=C(Nc1cc(Oc2cc(F)c(NC(=O)C3(C(=O)Nc4ccc(F)cc4)CC3)cc2F)ccn1)C1CC1 [Altiratinib(DCC2701)] | 106 ± 12% | 120 ± 8.4%
28 | CC1(C)C=Cc2c(ccc3c2OC[C@@H](c2ccc(O)cc2O)C3)O1 [Glabridin] | 100 ± 12% | 99 ± 1.6%
29 | COc1cc2ncnc(Nc3cccc(O)c3)c2cc1OC | 109 ± 6.3% | 109 ± 8.6%
30 | COc1ccc(S(=O)(=O)N(CCO)c2ccccc2CN(C)C/C=C/c2ccc(Cl)cc2)cc1 [KN-93 Phosphate] | 99.1 ± 2.2% | 101 ± 5.2%
31 | C[C@@H]1CCN(C(=O)CC#N)C[C@@H]1N(C)c1ncnc2[nH]ccc12 | 109% and 101% | 99.7% and 105%
32 | NC(=O)c1ncn([C@@H]2O[C@H](CO)[C@@H](O)[C@H]2O)c1N [AICAR (Acadesine)] | 110 ± 7.6% | 111 ± 9.2%
